Measured values reported in paper PMC5540273 (PLoS ONE, 2017).

What was measured:
Settings in all cases: concentration: 1 μM, replicates: in singlicate; n = 1
[1] = tested on: T1, NDR1
T1 construct: gene STK38

[2] = tested on: NDR2
[3] = tested on: NEK10
[4] = tested on: NEK11
[5] = tested on: NEK1
[6] = tested on: NEK2
[7] = tested on: NEK3
[8] = tested on: NEK4
[9] = tested on: NEK5
[10] = tested on: NEK6
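Also: KINOMEscan kinase panel screen.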

| SMILES | %Inh [1] | %Inh [2] | %Inh [3] | %Inh [4] | %Inh [5] | %Inh [6] | %Inh [7] | %Inh [8] | %Inh [9] | %Inh [10] |
| --- | --- | --- | --- | --- | --- | --- | --- | --- | --- | --- |
| CN(C)CCN(C)C(=O)c1cc(-c2ccncc2)c(-c2ccc(Cl)c(O)c2)o1.Cl.Cl [SB-710397] | 1% | 36% | 33% | 29% | 0% | 0% | 26% | 20% | 8% | 0% |
| O=C(Nc1n[nH]c2cc(-c3cccc(F)c3F)ccc12)C1CC1 [SB-733894] | 5% | 0% | 0% | 0% | 0% | 5% | 39% | 3% | 0% | 0% |
| COc1ccccc1-c1ccc2c(NC(=O)C3CC3)n[nH]c2n1 [SB-711239] | 8% | 0% | 11% | 33% | 0% | 22% | 0% | 6% | 0% | 4% |
| Fc1cc(Cl)ccc1Nc1ccnc2cc(I)ccc12 [GW551191] | 18% | 0% | 25% | 0% | 0% | 4% | 0% | 11% | 0% | 0% |
| Cc1ccc(NC(=O)Nc2cccc(Cl)c2)cc1-c1ccc(C(=O)Nc2ccncc2)cc1 [GSK1398468] | 25% | 0% | 3% | 0% | 0% | 2% | 16% | 0% | 20% | 0% |
| Clc1cc(Cl)cc(Nc2ccnc(Nc3cc(Cl)cc(Cl)c3)n2)c1 [GSK175726] | 21% | 11% | 4% | 8% | 1% | 4% | 16% | 0% | 23% | 0% |
| O=C(Nc1ccc2c(c1)OCO2)NC1CCN(c2ccnc(Nc3ccc(F)cc3)n2)C1 (stereo not drawn) [GSK1379724] | 0% | 0% | 11% | 0% | 0% | 0% | 17% | 20% | 25% | 0% |
| Fc1cccc(COc2nnc(-c3ccc4c(c3)CCO4)o2)c1 | 0% | 4% | 0% | 0% | 10% | 0% | 12% | 0% | 0% | 0% |
| CCn1c(-c2ccccn2)nc2cnccc21 [SB-736398] | 6% | 0% | 26% | 39% | 100% | 0% | 12% | 10% | 0% | 0% |
| Cl.c1ccc(-c2n[nH]cc2-c2ccnc(-c3ccc(CN4CCOCC4)cc3)c2)nc1 [GW776245] | 14% | 31% | 0% | 0% | 0% | 21% | 14% | 0% | 6% | 22% |
| CC(C)(C)c1ccc(C(=O)Nc2cn3cc(Cl)ccc3n2)cc1 | 99.7% | 0% | 4% | 0% | 0% | 0% | 21% | 0% | 0% | 0% |
| COc1ccc(Nc2nccc(NCCNC(=O)Nc3ccccc3F)n2)cc1 [GSK1379901] | 26% | 0% | 13% | 0% | 0% | 0% | 19% | 0% | 3% | 0% |
| COc1cc2ncn(-c3cc(OCC4CCCO4)c(C(N)=O)s3)c2cc1OC (stereo not drawn) [GSK204607] | 12% | 10% | 0% | 0% | 11% | 28% | 5% | 0% | 10% | 0% |
| Cn1ccc2ncnc(Oc3cccc(C(=O)Nc4ccccc4)c3)c21 | 14% | 0% | 0% | 0% | 0% | 0% | 0% | 0% | 0% | 17% |
| COc1cc2ncnc(Nc3ccc4nc(-c5ccccc5)[nH]c4c3)c2cc1OC.Cl [GW282450] | 17% | 0% | 14% | 2% | 0% | 0% | 0% | 4% | 29% | 0% |
| Cc1cccc(-c2cc(Nc3ccncc3)c3ccccc3n2)n1 [GSK223675] | 0% | 0% | 0% | 0% | 0% | 0% | 17% | 0% | 0% | 0% |
| NC(=O)c1nnc2ccccc2c1N | 20% | 0% | 85% | 0% | 0% | 16% | 31% | 4% | 3% | 10% |
| Cc1cccc(-c2nc(-c3ccc(S(C)(=O)=O)cc3)sc2-c2ccnc(NCCc3ccccc3)c2)c1 | 1% | 0% | 14% | 0% | 0% | 0% | 30% | 0% | 2% | 0% |
